Data on 57 compounds can be found in PubChem BioAssay AID2156 (Johns Hopkins Ion Channel Center, 2009).

The whole screen tested about 310,000 compounds, of which about 3,400 (1.1%) were called active. The list comes from a sample in which actives are over-represented; it also holds similar structures and randomly drawn compounds. Unmarked numbers belong to inactive results.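 How the source made its calls: active means fluorescence ratio B-score at most minus 3 library SDs, with starting brightness B-score within 2 library SDs (cut at about -5.5 in these data); inactive means the rest, inconclusive results apart.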

Chain of Potassium voltage-gated channel subfamily KQT member 2 (Rattus norvegicus) (O88943 whole entry, looked up): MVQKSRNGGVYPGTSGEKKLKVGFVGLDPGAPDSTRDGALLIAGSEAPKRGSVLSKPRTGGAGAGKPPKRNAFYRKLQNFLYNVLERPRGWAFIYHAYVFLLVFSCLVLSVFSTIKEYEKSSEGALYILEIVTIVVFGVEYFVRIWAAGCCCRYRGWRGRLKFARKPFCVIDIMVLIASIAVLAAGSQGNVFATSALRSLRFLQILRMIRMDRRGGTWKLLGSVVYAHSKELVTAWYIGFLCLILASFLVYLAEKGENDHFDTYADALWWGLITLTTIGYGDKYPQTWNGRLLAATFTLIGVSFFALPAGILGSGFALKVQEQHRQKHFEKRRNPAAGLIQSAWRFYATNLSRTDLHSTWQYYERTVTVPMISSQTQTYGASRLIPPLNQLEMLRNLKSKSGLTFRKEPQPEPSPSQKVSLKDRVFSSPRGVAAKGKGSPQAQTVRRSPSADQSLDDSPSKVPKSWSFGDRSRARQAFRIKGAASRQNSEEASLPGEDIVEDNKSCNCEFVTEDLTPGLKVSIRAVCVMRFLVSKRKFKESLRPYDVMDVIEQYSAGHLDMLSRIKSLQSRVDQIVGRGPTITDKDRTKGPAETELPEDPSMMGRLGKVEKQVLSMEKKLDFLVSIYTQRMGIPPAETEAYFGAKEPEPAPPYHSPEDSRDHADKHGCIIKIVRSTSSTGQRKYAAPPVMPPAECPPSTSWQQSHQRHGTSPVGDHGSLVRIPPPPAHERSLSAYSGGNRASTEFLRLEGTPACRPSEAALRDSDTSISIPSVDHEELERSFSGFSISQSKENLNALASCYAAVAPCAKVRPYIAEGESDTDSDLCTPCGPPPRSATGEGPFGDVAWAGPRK

The assay concerns the target Potassium voltage-gated channel subfamily KQT member 2 (Rattus norvegicus) (UniProt O88943). Kind of assay: KCNQ2 channel blockers in CHO-K1 cells – cell-based, FluxOR thallium flux, B-score, primary screen (AID 2156). The following applies: 20 min, at 10 µM; active compounds read low.
`O=C(OCC(=O)N(CCc1ccccc1)Cc1ccccc1)c1ccccc1[N+](=O)[O-]`: the B-score is -6.77 (active).

As for `COc1ccc(Cl)cc1NC(=O)c1cccc(N2C(=O)C3CC=CCC3C2=O)c1` (configuration not stated), the B-score is -0.4.

As for `CCOc1ccc(NC(=O)c2ccc(NC(=O)CN3C(=O)C(=O)N(CC(C)C)C3=O)cc2)cc1`, the B-score result was “inactive”.

With `CCC(=O)N1CCN(c2ccccc2NC(=O)COc2cccc(C)c2C)CC1`, the B-score is -4.29.

As for `CN(CC(=O)Nc1ccccc1Cl)C(=O)c1ccccc1SCC(=O)N1CCCC1`, the B-score was -0.59.

For `COc1ccc(-c2[nH]nc(-c3ccccc3)c2-c2nc3ccccc3[nH]2)cc1`, the B-score is -7.31 (active).

In the case of `Cc1csc2nc(O)c(C(=O)NCCN3CCOCC3)c(=O)n12`, the B-score entry is “inactive”.

Regarding `CCN(CC)S(=O)(=O)c1ccc(N2CCOCC2)c(NC(=O)C2COc3ccccc3O2)c1` (configuration not stated), the B-score is -6.56 (active).

In the case of `COc1ccccc1NC(=O)C(C)OC(=O)CC1CCCC1` (configuration not stated), the B-score is -1.

For the compound `CCOc1ccc(NC(=O)CN(C)C(=O)c2c(C)noc2C)cc1OCC`, the B-score was -0.82.

On to `O=C(NCc1ccccc1Cl)C1CCCN1S(=O)(=O)c1ccc(F)cc1` (configuration not stated), for which the B-score was -6.35 (active).

In the case of `COc1ccc(Cl)cc1NC(=O)CCN1CCOCC1`, the B-score was -1.02.

With `CC(C)(C)n1nnnc1C(c1cccs1)N(Cc1cccnc1)CC1CCCO1` (configuration not stated), the B-score was -0.68.

Regarding `Cc1onc(-c2ccccc2Cl)c1C(=O)OCC(=O)c1ccccc1`, the B-score was -1.85.

Regarding `COc1ccc(-c2nc(N)ncc2-c2ccc(Cl)cc2)c(O)c1`, the B-score was -0.21.

For the compound `Cc1ccc(-c2csc(NC(=O)C3=COCCO3)n2)cc1C`, the B-score was -0.1.

Turning to `Cc1ccc(NC(=O)C2CCCN2C(=O)OCc2ccccc2)cc1C` (configuration not stated), the B-score result was “inactive”.

For `O=C(NCCCN1CCCC1=O)c1cccc(S(=O)(=O)NCc2ccccc2)c1`, the B-score is -0.85.

On to `Cc1cccc(NC(=O)C2CCCN2S(=O)(=O)c2ccc(F)cc2)c1C` (configuration not stated), for which the B-score was -3.21.

Turning to `COc1ccc(CN(C)C(=O)CC(c2ccccc2)c2ccccc2)cc1`, the B-score was -2.95.

In the case of `Cn1ccsc1=NC(=O)c1cc(S(=O)(=O)N2CCOCC2)ccc1Cl`, the B-score is -2.45.

In the case of `Cc1ccc(C(=O)NNC(=O)C(C)Oc2ccc3ccccc3c2)o1` (configuration not stated), the B-score result is “inactive”.

In the case of `CC1=CC(C)(C)Nc2ccc(OC(=O)C(Cc3ccccc3)N3C(=O)C4CCCCC4C3=O)cc21` (configuration not stated), the B-score is -7.42 (active).

For the compound `CSc1ccc(/C=C2\NC(=O)NC2=O)cc1`, the B-score entry is “inactive”.

In the case of `Cc1cccc(C)c1NC(=O)CNC(=O)c1c(C)nn(-c2ccccc2)c1C`, the B-score was -1.69.

Regarding `C=CCn1c(SCc2c(C)noc2C)nc2sc3c(c2c1=O)CCC(C)C3` (configuration not stated), the B-score is -3.13.

On to `CCOc1ccc(S(=O)(=O)Nc2ccc(C(=O)NCCCN3CCCC3=O)cc2)cc1`, for which the B-score entry was “inactive”.

`CC1(C)Cc2ccccc2/C(=C/C(=O)c2ccccc2)N1`: the B-score was -5.67 (active).

In the case of `COc1ccccc1NC(=O)[C@H](COCc1ccccc1)NC(=O)OC(C)(C)C`, the B-score is -6.32 (active).

Turning to `CC1C(=O)N2CCCc3cc(S(=O)(=O)NCc4ccc(F)cc4)cc1c32` (configuration not stated), the B-score entry is “inactive”.

`CC(Oc1cccc(Cl)c1)C(=O)Nc1ccc(S(=O)(=O)Nc2ncccn2)cc1` (configuration not stated): the B-score result is “inactive”.

`Cc1cc2oc3ccc(NCCC4CCCN4C)cc3c(=O)c2cc1C` (configuration not stated): the B-score is -6.02 (active).

Take `O=C(Cc1c[nH]c2ccccc12)OCCOC(=O)Cc1c[nH]c2ccccc12`: the B-score was -7.66 (active).

For the compound `CCOC(=O)c1c(C)[nH]c(C(=O)OCC(=O)c2ccc(OC)cc2OC)c1C`, the B-score was -0.07.

As for `CC(C)CN(C(=O)COC(=O)c1ccc2ccccc2c1)c1c(N)n(Cc2ccccc2)c(=O)[nH]c1=O`, the B-score entry was “inactive”.

On to `O=C(C1=C[C@H](c2ccc(C(F)(F)F)cc2)C[C@H](OCc2ccc(CO)cc2)O1)N1CCN(Cc2ccccc2)CC1`, for which the B-score was -2.67.

On to `O=C(CCN1C(=O)C2CCCCC2C1=O)Nc1ccc(OC(F)F)cc1` (configuration not stated), for which the B-score is -1.21.

For the compound `COc1ccc(NS(=O)(=O)c2ccc(C)c(C(=O)NCC(c3cccs3)N3CCOCC3)c2)cc1` (configuration not stated), the B-score was -0.42.

`Nc1ccccc1SCc1cc([N+](=O)[O-])cc2c1OCOC2`: the B-score is -0.29.

For `Cc1cc(NC(=O)CSc2nc3cc(Cl)ccc3c(=O)n2Cc2ccco2)no1`, the B-score result was “inactive”.

As to `C=CCOc1ccc(/C=C/C(=O)OCC(=O)NC(C)c2ccc(F)cc2)cc1` (configuration not stated), the B-score result is “inactive”.

As for `Cc1cccc(C(C)C)c1NC(=O)COC(=O)C1CC(=O)N(Cc2ccccc2)C1` (configuration not stated), the B-score result is “inactive”.

Regarding `Cc1cc2nc3n(c2cc1C)CC1CC(C(=O)NCCC(C)C)N(C)C31` (configuration not stated), the B-score result is “inactive”.

Turning to `O=C(Nc1ccc(Cl)c(Cl)c1)N1CC=C(c2ccccc2)CC1`, the B-score was -8.43 (active).

Regarding `Cc1ccc(S(=O)(=O)N(C)c2ccc(OCC(=O)OCC(=O)N(CC#N)c3ccccc3)cc2)cc1`, the B-score entry is “inactive”.

As for `CN(CC(=O)Nc1cccc(F)c1)C(=O)C1=COCCO1`, the B-score was -0.61.

With `Cc1ccc(-c2nn(-c3ccccc3)cc2CN(Cc2ccccc2)C(=O)CCC(=O)O)o1`, the B-score entry is “inactive”.

On to `CC(C(=O)NCC1CCCCC1)N(C)Cc1cccc(Cl)c1` (configuration not stated), for which the B-score is -6.94 (active).

Take `CN(C(=O)CN1C(=O)NC(C)(CCc2ccccc2)C1=O)c1ccccc1` (configuration not stated): the B-score result was “inactive”.

Consider `CCOc1ccc(NS(=O)(=O)c2ccc(C(=O)NC3CCN(Cc4ccccc4)CC3)cc2)cc1`, for which the B-score result was “inactive”.

As for `COc1ccccc1-n1ccnc(SCC(=O)NC2CCCCC2)c1=O`, the B-score entry is “inactive”.

Take `CC(Cc1ccccc1)C(=O)N(C)Cc1ccccc1` (configuration not stated): the B-score is -0.83.

`CCN1C(=O)[C@@H]2[C@@H](c3ccc(-c4ccc(OC)cc4)c(OC)c3)N3CCC[C@@]3(C(=O)OC)[C@@H]2C1=O`: the B-score entry was “inactive”.

As to `Cc1ccc(-c2cnc(NC(=O)CCC(=O)N(C)Cc3ccccc3)n2C)cc1`, the B-score is -7.93 (active).

With `Cc1cc(OCC(=O)N(C)c2c(N)n(Cc3ccccc3)c(=O)[nH]c2=O)c(C(C)C)cc1Cl`, the B-score was -0.02.

With `CN(CC(=O)Nc1cccc(F)c1)C(=O)C1CSC2(C)CCC(=O)N12` (configuration not stated), the B-score was -0.47.

Regarding `CN(Cc1c(F)cccc1Cl)C(=O)CNC(=O)c1ccc2c(c1)OCO2`, the B-score is -1.89.
